{"source": "paper PMC8384837", "about": "“Expanding the binding specificity for RNA recognition by a PUF domain”", "test_in_all_cases": "yeast three-hybrid, YBZ-1, SC-Leu-His + 0.5 mM 3-AT, 4 days", "settings_in_all_cases": "tags: N-Gal4 AD-HA kept; label: inside an RPR1-promoter hybrid RNA with tandem MS2 sites; ssRNA", "key": {"PUM1 PUF domain R4-MNA": {"molecular_target": "PUM1 PUF domain R4-MNA (Homo sapiens, UniProt Q14671 828-1176, N971M;H972N;Q975A)", "in_short": "(§1)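 The interaction score is the log change in how often each variant appears, from input to selection. Frequencies came from PCR-amplified, Illumina-sequenced repeat regions of Pumilio-1 PUF domain libraries grown in strain YBZ-1 (LexA–MS2 coat fusion, HIS3 reporter) alongside matching RNA elements. Input plates were SC-Leu and selection plates were SC-Leu-His + 0.5 mM 3-AT, each for four days, and the log2 calculation used a pseudocount of 1 where a variant was absent.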"}, "PUM1 PUF domain R4-SQS": {"molecular_target": "PUM1 PUF domain R4-SQS (Homo sapiens, UniProt Q14671 828-1176, N971S;H972Q;Q975S)", "in_short": "as §1"}, "PUM1 PUF domain R3-FRA": {"molecular_target": "PUM1 PUF domain R3-FRA (Homo sapiens, UniProt Q14671 828-1176, C935F;Q939A)", "in_short": "as §1"}, "PUM1 PUF domain R3-LSS": {"molecular_target": "PUM1 PUF domain R3-LSS (Homo sapiens, UniProt Q14671 828-1176, C935L;R936S;Q939S)", "in_short": "as §1"}, "PUM1 PUF domain R3-PHL": {"molecular_target": "PUM1 PUF domain R3-PHL (Homo sapiens, UniProt Q14671 828-1176, C935P;R936H;Q939L)", "in_short": "as §1"}, "PUM1 PUF domain R2-LWL": {"molecular_target": "PUM1 PUF domain R2-LWL (Homo sapiens, UniProt Q14671 828-1176, N899L;Y900W;Q903L)", "in_short": "as §1"}, "PUM1 PUF domain R8-QYG": {"molecular_target": "PUM1 PUF domain R8-QYG (Homo sapiens, UniProt Q14671 828-1176, N1122Q;Q1126G)", "in_short": "as §1"}, "PUM1 PUF domain R5-STR": {"molecular_target": "PUM1 PUF domain R5-STR (Homo sapiens, UniProt Q14671 828-1176, C1007S;R1008T;Q1011R)", "in_short": "as §1"}, "PUM1 PUF domain R5-AFF": {"molecular_target": "PUM1 PUF domain R5-AFF (Homo sapiens, UniProt Q14671 828-1176, C1007A;R1008F;Q1011F)", "in_short": "as §1"}, "PUM1 PUF domain R5-CRR": {"molecular_target": "PUM1 PUF domain R5-CRR (Homo sapiens, UniProt Q14671 828-1176, Q1011R)", "in_short": "as §1"}, "PUM1 PUF domain R8-QWF": {"molecular_target": "PUM1 PUF domain R8-QWF (Homo sapiens, UniProt Q14671 828-1176, N1122Q;Y1123W;Q1126F)", "in_short": "as §1"}, "PUM1 PUF domain R1-MWR": {"molecular_target": "PUM1 PUF domain R1-MWR (Homo sapiens, UniProt Q14671 828-1176, S863M;R864W;Q867R)", "in_short": "as §1"}, "PUM1 PUF domain R1-NCS": {"molecular_target": "PUM1 PUF domain R1-NCS (Homo sapiens, UniProt Q14671 828-1176, S863N;R864C;Q867S)", "in_short": "as §1"}, "PUM1 PUF domain R1-CRR": {"molecular_target": "PUM1 PUF domain R1-CRR (Homo sapiens, UniProt Q14671 828-1176, S863C;Q867R)", "in_short": "as §1"}, "PUM1 PUF domain R5-KRN": {"molecular_target": "PUM1 PUF domain R5-KRN (Homo sapiens, UniProt Q14671 828-1176, C1007K;Q1011N)", "in_short": "as §1"}, "PUM1 PUF domain R5-KNS": {"molecular_target": "PUM1 PUF domain R5-KNS (Homo sapiens, UniProt Q14671 828-1176, C1007K;R1008N;Q1011S)", "in_short": "as §1"}, "PUM1 PUF domain R2-KRA": {"molecular_target": "PUM1 PUF domain R2-KRA (Homo sapiens, UniProt Q14671 828-1176, N899K;Y900R;Q903A)", "in_short": "as §1"}, "PUM1 PUF domain R6-TRE": {"molecular_target": "T1, PUM1 PUF domain R6-TRE (Homo sapiens, UniProt Q14671 828-1176, N1043T;Y1044R;Q1047E)", "T1 sequence": "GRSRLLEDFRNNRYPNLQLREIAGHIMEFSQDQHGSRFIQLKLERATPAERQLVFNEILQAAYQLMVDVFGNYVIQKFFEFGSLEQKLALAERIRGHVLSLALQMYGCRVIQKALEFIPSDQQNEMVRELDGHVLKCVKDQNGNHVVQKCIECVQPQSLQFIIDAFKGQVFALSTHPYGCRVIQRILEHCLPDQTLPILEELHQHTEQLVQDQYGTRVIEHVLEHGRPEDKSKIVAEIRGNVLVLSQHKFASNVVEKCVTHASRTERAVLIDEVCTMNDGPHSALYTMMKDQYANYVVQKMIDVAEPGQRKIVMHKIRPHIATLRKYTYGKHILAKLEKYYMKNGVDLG", "in_short": "as §1"}, "PUM1 PUF domain R7-ISR": {"molecular_target": "PUM1 PUF domain R7-ISR (Homo sapiens, UniProt Q14671 828-1176, S1079I;N1080S;E1083R)", "in_short": "as §1"}}, "data": [{"sequence": "GGCUAGAACUAGUGGAUCCCCCGGCGCCCGGCGGCUCGAGCCCGGGUAAGUGUAUAUAGUCUGCAUGCCGCCGGGCGCCAUGCCUGCAGGUCGACUCUAGAAAACAUG", "values": [{"measurement": "binding signal", "setting": "PUM1 PUF domain R4-MNA", "value": "4.12 log2 enrichment (interaction score)"}, {"measurement": "binding signal", "setting": "PUM1 PUF domain R4-SQS", "value": "0.2 log2 enrichment (interaction score)"}]}, {"sequence": "GGCUAGAACUAGUGGAUCCCCCGGCGCCCGGCGGCUCGAGCCCGGGUAAGUGUAAGUAGUCUGCAUGCCGCCGGGCGCCAUGCCUGCAGGUCGACUCUAGAAAACAUG", "values": [{"measurement": "binding signal", "setting": "PUM1 PUF domain R3-FRA", "value": "5.49 log2 enrichment (interaction score)"}, {"measurement": "binding signal", "setting": "PUM1 PUF domain R3-LSS", "value": "5.06 log2 enrichment (interaction score)"}]}, {"sequence": "GGCUAGAACUAGUGGAUCCCCCGGCGCCCGGCGGCUCGAGCCCGGGUAAGUGUAAUUAGUCUGCAUGCCGCCGGGCGCCAUGCCUGCAGGUCGACUCUAGAAAACAUG", "values": [{"measurement": "binding signal", "setting": "PUM1 PUF domain R3-FRA", "value": "1.3 log2 enrichment (interaction score)"}, {"measurement": "binding signal", "setting": "PUM1 PUF domain R3-PHL", "value": "4.16 log2 enrichment (interaction score)"}, {"measurement": "binding signal", "setting": "PUM1 PUF domain R3-LSS", "value": "3.25 log2 enrichment (interaction score)"}]}, {"sequence": "GGCUAGAACUAGUGGAUCCCCCGGCGCCCGGCGGCUCGAGCCCGGGUAAGUGUAAAUAGUCUGCAUGCCGCCGGGCGCCAUGCCUGCAGGUCGACUCUAGAAAACAUG", "values": [{"measurement": "binding signal", "setting": "PUM1 PUF domain R2-LWL", "value": "1.87 log2 enrichment (interaction score)"}, {"measurement": "binding signal", "setting": "PUM1 PUF domain R8-QYG", "value": "3.24 log2 enrichment (interaction score)"}, {"measurement": "binding signal", "setting": "PUM1 PUF domain R5-STR", "value": "1.08 log2 enrichment (interaction score)"}, {"measurement": "binding signal", "setting": "PUM1 PUF domain R5-AFF", "value": "2.83 log2 enrichment (interaction score)"}, {"measurement": "binding signal", "setting": "PUM1 PUF domain R4-SQS", "value": "2.72 log2 enrichment (interaction score)"}, {"measurement": "binding signal", "setting": "PUM1 PUF domain R5-CRR", "value": "2.75 log2 enrichment (interaction score)"}, {"measurement": "binding signal", "setting": "PUM1 PUF domain R8-QWF", "value": "2.1 log2 enrichment (interaction score)"}]}, {"sequence": "GGCUAGAACUAGUGGAUCCCCCGGCGCCCGGCGGCUCGAGCCCGGGUAAGUGUAAAAAGUCUGCAUGCCGCCGGGCGCCAUGCCUGCAGGUCGACUCUAGAAAACAUG", "values": [{"measurement": "binding signal", "setting": "PUM1 PUF domain R2-LWL", "value": "6.07 log2 enrichment (interaction score)"}]}, {"sequence": "GGCUAGAACUAGUGGAUCCCCCGGCGCCCGGCGGCUCGAGCCCGGGUAAGUGUAAAUUGUCUGCAUGCCGCCGGGCGCCAUGCCUGCAGGUCGACUCUAGAAAACAUG", "values": [{"measurement": "binding signal", "setting": "PUM1 PUF domain R1-MWR", "value": "3.06 log2 enrichment (interaction score)"}, {"measurement": "binding signal", "setting": "PUM1 PUF domain R1-NCS", "value": "3.38 log2 enrichment (interaction score)"}, {"measurement": "binding signal", "setting": "PUM1 PUF domain R1-CRR", "value": "0.67 log2 enrichment (interaction score)"}]}, {"sequence": "GGCUAGAACUAGUGGAUCCCCCGGCGCCCGGCGGCUCGAGCCCGGGUAAGUGUAAAUCGUCUGCAUGCCGCCGGGCGCCAUGCCUGCAGGUCGACUCUAGAAAACAUG", "values": [{"measurement": "binding signal", "setting": "PUM1 PUF domain R1-MWR", "value": "3.03 log2 enrichment (interaction score)"}, {"measurement": "binding signal", "setting": "PUM1 PUF domain R1-CRR", "value": "2.5 log2 enrichment (interaction score)"}]}, {"sequence": "GGCUAGAACUAGUGGAUCCCCCGGCGCCCGGCGGCUCGAGCCCGGGUAAGUGUCAAUAGUCUGCAUGCCGCCGGGCGCCAUGCCUGCAGGUCGACUCUAGAAAACAUG", "values": [{"measurement": "binding signal", "setting": "PUM1 PUF domain R5-KRN", "value": "4.24 log2 enrichment (interaction score)"}, {"measurement": "binding signal", "setting": "PUM1 PUF domain R5-STR", "value": "5.88 log2 enrichment (interaction score)"}, {"measurement": "binding signal", "setting": "PUM1 PUF domain R5-KNS", "value": "4.54 log2 enrichment (interaction score)"}, {"measurement": "binding signal", "setting": "PUM1 PUF domain R5-CRR", "value": "4.63 log2 enrichment (interaction score)"}]}, {"sequence": "GGCUAGAACUAGUGGAUCCCCCGGCGCCCGGCGGCUCGAGCCCGGGUAAGCGUAAAUAGUCUGCAUGCCGCCGGGCGCCAUGCCUGCAGGUCGACUCUAGAAAACAUG", "values": [{"measurement": "binding signal", "setting": "PUM1 PUF domain R8-QYG", "value": "3.1 log2 enrichment (interaction score)"}, {"measurement": "binding signal", "setting": "PUM1 PUF domain R8-QWF", "value": "2.87 log2 enrichment (interaction score)"}]}, {"sequence": "GGCUAGAACUAGUGGAUCCCCCGGCGCCCGGCGGCUCGAGCCCGGGUAAGUGUAAAGAGUCUGCAUGCCGCCGGGCGCCAUGCCUGCAGGUCGACUCUAGAAAACAUG", "values": [{"measurement": "binding signal", "setting": "PUM1 PUF domain R2-KRA", "value": "4.63 log2 enrichment (interaction score)"}]}, {"sequence": "GGCUAGAACUAGUGGAUCCCCCGGCGCCCGGCGGCUCGAGCCCGGGUAAGUGGAAAUAGUCUGCAUGCCGCCGGGCGCCAUGCCUGCAGGUCGACUCUAGAAAACAUG", "values": [{"measurement": "binding signal", "setting": "PUM1 PUF domain R6-TRE", "value": "5.05 log2 enrichment (interaction score)"}]}, {"sequence": "GGCUAGAACUAGUGGAUCCCCCGGCGCCCGGCGGCUCGAGCCCGGGUAAGUUUAAAUAGUCUGCAUGCCGCCGGGCGCCAUGCCUGCAGGUCGACUCUAGAAAACAUG", "values": [{"measurement": "binding signal", "setting": "PUM1 PUF domain R7-ISR", "value": "5.98 log2 enrichment (interaction score)"}]}]}
